Data: the supplement of paper PMC4466140

Assays:
Assay in all cases: SPOT peptide array binding signal intensity (averaged, normalized) (arbitrary units (background-subtracted, floor 0; scale differs between SH3 domains)); higher = stronger binding of the SH3 domain to the peptide
[1] = molecular target: AgAbp1
Description: (§1)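 GST-tagged SH3 domains from S. cerevisiae (Sc), A. gossypii (Ag), C. albicans (Ca) and S. pombe (Sp) were incubated at 10 ug/ml overnight at 4 C on cellulose SPOT membranes carrying 292 synthetic 15-mer peptides mined from the S. cerevisiae proteome (cysteines replaced by serines). Binding was detected with anti-GST antibody, HRP secondary and chemiluminescence, quantified with Genespotter, and reported as normalized spot intensities averaged over biological replicates.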

[2] = molecular target: AgBbc1
Description: as §1

[3] = molecular target: AgBem1-D1
Description: as §1

[4] = molecular target: AgBzz1-D1
Description: as §1

[5] = molecular target: AgBzz1-D2
Description: as §1

[6] = molecular target: AgCyk3
Description: as §1

[7] = molecular target: AgFus1
Description: as §1

[8] = molecular target: AgHof1
Description: as §1

[9] = molecular target: AgHse1
Description: as §1

[10] = molecular target: AgLsb1
Description: as §1

[11] = molecular target: AgLsb4
Description: as §1

[12] = molecular target: AgMyo5
Description: as §1

[13] = molecular target: AgNbp2
Description: as §1

[14] = molecular target: AgRvs167
Description: as §1

[15] = molecular target: AgSho1
Description: as §1

[16] = molecular target: AgSla1-D1-D2
Description: as §1

[17] = molecular target: AgSla1-D3
Description: as §1

[18] = molecular target: CaAbp1-D1
Description: as §1

[19] = molecular target: CaAbp1-D2
Description: as §1

[20] = molecular target: CaBbc1
Description: as §1

[21] = molecular target: CaBem1-D1
Description: as §1

[22] = molecular target: CaBzz1-D1
Description: as §1

[23] = molecular target: CaBzz1-D2
Description: as §1

[24] = molecular target: CaCyk3
Description: as §1

[25] = molecular target: CaFus1
Description: as §1

[26] = molecular target: CaHof1
Description: as §1

[27] = molecular target: CaHse1
Description: as §1

[28] = molecular target: CaLsb1
Description: as §1

[29] = molecular target: CaLsb4
Description: as §1

[30] = molecular target: CaMyo5
Description: as §1

[31] = molecular target: CaNbp2
Description: as §1

[32] = molecular target: CaRvs167
Description: as §1

[33] = molecular target: CaRvs167-3
Description: as §1

[34] = molecular target: CaSho1
Description: as §1

[35] = molecular target: CaSla1-D1-D2
Description: as §1

[36] = molecular target: CaSla1-D3
Description: as §1

[37] = molecular target: ScAbp1
Description: as §1

[38] = molecular target: ScBbc1
Description: as §1

[39] = molecular target: ScBem1-D1
Description: as §1

[40] = molecular target: ScBzz1-D1
Description: as §1

[41] = molecular target: ScBzz1-D2
Description: as §1

[42] = molecular target: ScCyk3
Description: as §1

[43] = molecular target: ScFus1
Description: as §1

[44] = molecular target: ScHof1
Description: as §1

[45] = molecular target: ScHse1
Description: as §1

[46] = molecular target: ScLsb1
Description: as §1

[47] = molecular target: ScLsb2
Description: as §1

[48] = molecular target: ScLsb3
Description: as §1

[49] = molecular target: ScLsb4
Description: as §1

[50] = molecular target: ScMyo3
Description: as §1

[51] = molecular target: ScMyo5
Description: as §1

[52] = molecular target: ScNbp2
Description: as §1

[53] = molecular target: ScPex13
Description: as §1

[54] = molecular target: ScRvs167
Description: as §1

[55] = molecular target: ScSho1
Description: as §1

[56] = molecular target: ScSla1-D1-D2
Description: as §1

[57] = molecular target: ScSla1-D3
Description: as §1

[58] = molecular target: SpAbp1-D1
Description: as §1

[59] = molecular target: SpBbc1
Description: as §1

[60] = molecular target: SpBzz1-D1
Description: as §1

[61] = molecular target: SpBzz1-D2
Description: as §1

[62] = molecular target: SpCyk3
Description: as §1

[63] = molecular target: SpHof1
Description: as §1

[64] = molecular target: SpHof1-2
Description: as §1

[65] = molecular target: SpHof1-3
Description: as §1

[66] = molecular target: SpHse1
Description: as §1

[67] = molecular target: SpLsb1
Description: as §1

[68] = molecular target: SpLsb4
Description: as §1

[69] = molecular target: SpMyo1
Description: as §1

[70] = molecular target: SpNbp2
Description: as §1

[71] = molecular target: SpPex13
Description: as §1

[72] = molecular target: SpRvs167
Description: as §1

[73] = molecular target: SpSla1-D1-D2
Description: as §1

[74] = molecular target: SpSla1-D3
Description: as §1

RSRRSSFAYPQQVAI
SPOT peptide array binding signal intensity [1]: 22
SPOT peptide array binding signal intensity [2]: 64
SPOT peptide array binding signal intensity [3]: 91.5
SPOT peptide array binding signal intensity [4]: 32
SPOT peptide array binding signal intensity [5]: 50.5
SPOT peptide array binding signal intensity [6]: 1
SPOT peptide array binding signal intensity [7]: 200
SPOT peptide array binding signal intensity [8]: 33.5
SPOT peptide array binding signal intensity [9]: 254
SPOT peptide array binding signal intensity [10]: 2.5
SPOT peptide array binding signal intensity [11]: 39.5
SPOT peptide array binding signal intensity [12]: 6.25
SPOT peptide array binding signal intensity [13]: 39
SPOT peptide array binding signal intensity [14]: 2.33
SPOT peptide array binding signal intensity [15]: 9
SPOT peptide array binding signal intensity [16]: 63.5
SPOT peptide array binding signal intensity [17]: 4.5
SPOT peptide array binding signal intensity [18]: 170
SPOT peptide array binding signal intensity [19]: 152
SPOT peptide array binding signal intensity [20]: 258
SPOT peptide array binding signal intensity [21]: 20.5
SPOT peptide array binding signal intensity [22]: 84.5
SPOT peptide array binding signal intensity [23]: 102
SPOT peptide array binding signal intensity [24]: 9
SPOT peptide array binding signal intensity [25]: 262
SPOT peptide array binding signal intensity [26]: ≤ 0
SPOT peptide array binding signal intensity [27]: 4.5
SPOT peptide array binding signal intensity [28]: 1.5
SPOT peptide array binding signal intensity [29]: 70.5
SPOT peptide array binding signal intensity [30]: 7.25
SPOT peptide array binding signal intensity [31]: 130
SPOT peptide array binding signal intensity [32]: 5.67
SPOT peptide array binding signal intensity [33]: 13.5
SPOT peptide array binding signal intensity [34]: 66.5
SPOT peptide array binding signal intensity [35]: 55
SPOT peptide array binding signal intensity [36]: 2.25
SPOT peptide array binding signal intensity [37]: 27.5
SPOT peptide array binding signal intensity [38]: 24.5
SPOT peptide array binding signal intensity [39]: 79.5
SPOT peptide array binding signal intensity [40]: 37
SPOT peptide array binding signal intensity [41]: 28
SPOT peptide array binding signal intensity [42]: 69
SPOT peptide array binding signal intensity [43]: 157
SPOT peptide array binding signal intensity [44]: 0.5
SPOT peptide array binding signal intensity [45]: 644
SPOT peptide array binding signal intensity [46]: 1
SPOT peptide array binding signal intensity [47]: 7.5
SPOT peptide array binding signal intensity [48]: 59
SPOT peptide array binding signal intensity [49]: 24.5
SPOT peptide array binding signal intensity [50]: 3.5
SPOT peptide array binding signal intensity [51]: 8.5
SPOT peptide array binding signal intensity [52]: 141
SPOT peptide array binding signal intensity [53]: 10
SPOT peptide array binding signal intensity [54]: 8.33
SPOT peptide array binding signal intensity [55]: 304
SPOT peptide array binding signal intensity [56]: 339
SPOT peptide array binding signal intensity [57]: 20.2
SPOT peptide array binding signal intensity [58]: 36
SPOT peptide array binding signal intensity [59]: 3.5
SPOT peptide array binding signal intensity [60]: 169

LKVTPGRRAPTISKI
SPOT peptide array binding signal intensity [31]: 2720
SPOT peptide array binding signal intensity [32]: 1.5
SPOT peptide array binding signal intensity [33]: 27.5
SPOT peptide array binding signal intensity [34]: 15.5
SPOT peptide array binding signal intensity [35]: 56
SPOT peptide array binding signal intensity [36]: 1.5
SPOT peptide array binding signal intensity [37]: 21
SPOT peptide array binding signal intensity [38]: 1.75
SPOT peptide array binding signal intensity [39]: 9
SPOT peptide array binding signal intensity [40]: 26
SPOT peptide array binding signal intensity [41]: 5.5
SPOT peptide array binding signal intensity [42]: 10
SPOT peptide array binding signal intensity [43]: 0.5
SPOT peptide array binding signal intensity [44]: ≤ 0
SPOT peptide array binding signal intensity [45]: 99
SPOT peptide array binding signal intensity [46]: ≤ 0
SPOT peptide array binding signal intensity [47]: 3
SPOT peptide array binding signal intensity [48]: 21.5
SPOT peptide array binding signal intensity [49]: ≤ 0
SPOT peptide array binding signal intensity [50]: 39.5
SPOT peptide array binding signal intensity [51]: 20.2
SPOT peptide array binding signal intensity [52]: 4490
SPOT peptide array binding signal intensity [53]: ≤ 0
SPOT peptide array binding signal intensity [54]: 0.333
SPOT peptide array binding signal intensity [55]: 33
SPOT peptide array binding signal intensity [56]: 61.5
SPOT peptide array binding signal intensity [57]: 32.8
SPOT peptide array binding signal intensity [58]: 170
SPOT peptide array binding signal intensity [59]: 1
SPOT peptide array binding signal intensity [60]: 332
SPOT peptide array binding signal intensity [61]: 1.25
SPOT peptide array binding signal intensity [62]: 1.5
SPOT peptide array binding signal intensity [63]: 37.8
SPOT peptide array binding signal intensity [64]: 0.5
SPOT peptide array binding signal intensity [65]: 165
SPOT peptide array binding signal intensity [66]: 67.8
SPOT peptide array binding signal intensity [67]: ≤ 0
SPOT peptide array binding signal intensity [68]: 30
SPOT peptide array binding signal intensity [69]: 352
SPOT peptide array binding signal intensity [70]: 8
SPOT peptide array binding signal intensity [71]: ≤ 0
SPOT peptide array binding signal intensity [72]: ≤ 0
SPOT peptide array binding signal intensity [73]: 4
SPOT peptide array binding signal intensity [74]: ≤ 0
